# Screens (PubChem BioAssay)
# Pol eta inh = DNA polymerase eta (human) inhibition; recombinant Pol eta, fluorescent DNA replication assay; AID 588591; actives 1.2% (n = 390,000); Potency, µM (doses to about 114 µM), without a hit: at the highest dose activity change, negative = inhibition, most hits filed as inhibitors; Q9Y253; note: % is set by controls: 0 for no effect and ±100 for the full control effect
# Target sequence (Q9Y253 whole entry, looked up): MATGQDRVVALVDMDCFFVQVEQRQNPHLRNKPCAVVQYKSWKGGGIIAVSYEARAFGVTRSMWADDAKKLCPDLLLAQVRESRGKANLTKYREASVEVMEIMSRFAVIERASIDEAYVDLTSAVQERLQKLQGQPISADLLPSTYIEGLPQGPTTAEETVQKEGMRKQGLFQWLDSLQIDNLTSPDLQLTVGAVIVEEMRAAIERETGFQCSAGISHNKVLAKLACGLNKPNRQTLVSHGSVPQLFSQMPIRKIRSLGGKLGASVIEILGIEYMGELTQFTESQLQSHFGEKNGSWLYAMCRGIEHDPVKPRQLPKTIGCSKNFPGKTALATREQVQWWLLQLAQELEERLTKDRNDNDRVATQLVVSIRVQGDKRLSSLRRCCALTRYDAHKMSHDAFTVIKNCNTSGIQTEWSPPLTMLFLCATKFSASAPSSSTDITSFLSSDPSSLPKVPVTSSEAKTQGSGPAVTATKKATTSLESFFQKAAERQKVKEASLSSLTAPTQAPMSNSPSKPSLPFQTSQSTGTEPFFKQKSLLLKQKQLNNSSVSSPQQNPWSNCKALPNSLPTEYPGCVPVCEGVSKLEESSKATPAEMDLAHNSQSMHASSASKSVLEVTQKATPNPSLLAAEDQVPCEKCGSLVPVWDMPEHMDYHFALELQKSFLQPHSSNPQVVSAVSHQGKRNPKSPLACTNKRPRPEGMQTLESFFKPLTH
#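 Pol eta at 10 nM preincubated with compounds 15 min at room temperature; reaction started with fluorescent substrate (50 nM final) and read kinetically at 0 and 10 min.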
# APE1 inh-1 = APE1 (human) endonuclease inhibition; recombinant APE1, TAMRA/BHQ-2 abasic DNA cleavage fluorescence; Potency, µM (series often up to 65.8 µM), inactives show top-dose activity change, negative = inhibition, most hits filed as inhibitors; actives 0.35% (n = 350,000); P27695;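 note: plate controls were vehicle for no effect and reference inhibitor for full effect; nearly all actives have a fitted effect of over 55% in size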
#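 APE1 at 0.75 nM final was preincubated with compound 15 min at room temperature, then 50 nM double-stranded THF abasic-site substrate (5'-TAMRA/3'-BHQ-2) was added. Fluorescence (ex 525/em 598 nm) was read kinetically; third-minus-first read gave activity.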
# POLB inh = inhibitors of human DNA polymerase beta; Pol beta primer extension/strand displacement, fluorescence kinetic; Potency, µM (doses to about 114 µM), for the others: at the highest dose activity change, negative = inhibition, most hits filed as inhibitors; actives 1.3% (n = 340,000); note: % is set by controls: 0 for no effect and ±100 for the full control effect
#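 Pol beta (10 nM) and compounds were preincubated 15 min at room temperature, then 50 nM substrate (final) started primer extension/strand displacement. Reads were taken at 0 and 10 min; concentration-response data were fitted to a four-parameter Hill equation.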
# GLS inh = blocks human kidney-isoform glutaminase activity | O94925 | GLS enzymatic activity, qHTS titration | Potency, µM (series often up to 45.5 µM), for inactives: at the top dose activity change, negative = inhibition, most hits filed as inhibitors | actives 0.21% (n = 410,000); note: % is set by controls: 0 for no effect and ±100 for the full control effect
#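 hKGA in 45 mM KH2PO4 pH 8.2, 0.02% Tween-20 with pin-transferred compounds; 1 mM L-glutamine (stock) plus glutamate oxidase/HRP/Amplex Red coupling added. Fluorescence read initially and after 30 min at RT.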
# POLK inh = inhibitors of human DNA polymerase kappa; AID 588579; actives 0.53% (n = 400,000); Q9UBT6; purified Pol kappa, fluorescent DNA synthesis assay, 10 min; Potency, µM (titrated, usually from 107 µM), for inactives: at the highest dose activity, negative = inhibition, usual class: inhibitors; note: % is set by controls: 0 for no effect and ±100 for the full control effect
#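 Kinetic fluorescence screen: compound preincubated 15 min RT with 10 nM enzyme; 50 nM substrate (final) initiates; reads at 0/10 min.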
# POLI inh = inhibitors of human DNA polymerase iota; Q9UNA4; Pol iota fluorescent replication assay, 10 min; Potency, µM (top dose mostly 115 µM), for the others: top-dose activity, negative = inhibition, hits mostly inhibitors; actives 1% (n = 390,000); AID 588590
#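 Pol iota at 10 nM preincubated 15 min with compounds at room temperature; reaction started with fluorescent substrate, 50 nM final. Fluorescence read kinetically at 0 and 10 min; buffer-only wells as negative control.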
# DNA dye displace = displaces fluorescent dye from DNA, flagging APE1 artifacts. shares compounds with APE1 inh-1. DNA fluorescent dye displacement counterscreen, fluorescence. Potency, µM (series often up to 28.5 µM), for inactives: top-dose activity change, negative = inhibition, most hits filed as inhibitors. actives 7% (n = 480);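 note: loss of thiazole orange fluorescence as the dye is displaced from duplex DNA; 0% = ThO with dsDNA and no compound and -100% = ThO without dsDNA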
# Endo IV inh = counter-screen for APE1 inhibitors: inhibitors of E. coli endonuclease IV. E. coli Endo IV, fluorogenic AP-site DNA cleavage. actives 4% (n = 560). Potency, µM (highest dose often 27.1 µM), without a hit: at the top dose activity change, negative = inhibition, actives largely listed as inhibitors. shares compounds with APE1 inh-1;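 note: plate controls were uninhibited enzyme wells for no effect and no enzyme buffer wells for full effect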
# APE1 inh-2 = APE1 (human) endonuclease inhibition, confirmation. Potency, µM (series often up to 57.1 µM), for inactives: at the top dose activity change, negative = inhibition, usual class: inhibitors. purified APE1, fluorogenic abasic-site DNA cleavage. actives 44% (n = 750). shares compounds with APE1 inh-1; note: % is set by controls: 0 for no effect and ±100 for the full control effect; nearly all actives have a fitted effect of over 30% in size
# APE1 FP = compounds that displace a DNA probe from human APE1. AID 2573. actives 7% (n = 480). Potency, µM (titrated, usually from 28.5 µM), for the others: at the top dose activity, negative = inhibition, most hits filed as inhibitors. shares compounds with APE1 inh-1. APE1 binding to TAMRA-labelled double-stranded DNA, fluorescence polarization displacement; note: % is set by controls: 0 for no effect and ±100 for the full control effect
# An asterisk follows results filed as active; ? = inconclusive; . = no result shown; [ ] = dose if it differs, or a comment. Hits are enriched below; roughly 2.4% of the tested compounds scored in any of these assays. Calls come from the whole dose curve; as a rule, active = well fitted curve in the direction sought with a large enough effect; inconclusive = small, poorly fitted or top-dose-only effect, or another doubt; inactive = no such curve, though single readings can be large; an effect the other way counts as inactive or inconclusive. Potency is the fitted concentration of half-maximal effect.
SMILES,Pol eta inh,APE1 inh-1,POLB inh,GLS inh,POLK inh,POLI inh,APE1 inh-2,others
CCOC(=O)C1C(c2ccc(O)c(OC)c2)NC(=S)NC1(O)C(F)(F)F (stereo unspecified),-14.2%,4.4%,34.8%,50.2%,5.7%,3.1%,.,
Cc1cc(SCC(=O)NC(=O)NCc2ccco2)nc2ccccc12,-16.2%,-6.6%,0.1%,-1.9%,-5.3%,?,.,
Cc1ccnc(NC(=O)CCS(=O)(=O)c2ccccc2)c1,7.2%,12.0%,22.4µM*,0.0%,-13.0%,15.9%,.,
COc1ccc2c(c1)c(=O)oc1cc3oc(C)c(C)c3cc12,.,?,25.1µM*,.,.,.,5.62µM*,DNA dye displace=37.6%;Endo IV inh=-2.0%;APE1 FP=-3.5%
O=C(CN1CC[n+]2c(-c3ccccc3)csc21)c1ccc(Br)cc1,-17.6%,4.6%,-22.6%,0.4%,-7.8%,7.3%,.,
C/C(CCC(C)C)=N\NS(=O)(=O)c1ccc(C)c([N+](=O)[O-])c1,-0.1%,-4.8%,-28.1%,10.1%,1.7%,-9.2%,.,
CCOc1cccc(N(C(=O)c2ccco2)C(C(=O)NC2CCCC2)c2cccnc2)c1 (stereo unspecified),-20.0%,-11.3%,?,-4.1%,6.1%,33.8%,.,
CC(C(=O)N1CCCc2ccccc21)N1CCN(S(=O)(=O)c2ccccc2F)CC1 (stereo unspecified),-16.5%,-3.3%,-16.8%,8.5%,1.7%,-0.6%,.,
Cn1cc(S(=O)(=O)N2CCCC2)cc1C(=O)Nc1cccc(C(F)(F)F)c1,-1.7%,5.6%,34.6%,-3.2%,1.1%,30.5%,.,
N[C@H](C(=O)O)[C@H]1C[C@@H]1C(=O)O,-5.6%[57.1 µM],-5.7%,0.5%[57.1 µM],.,2.5%[60.1 µM],-6.4%[58.9 µM],2.51µM*,Endo IV inh=-24.9%[57.1 µM]
COc1ccc(-c2nnc3ccc(SCC(=O)NCc4ccco4)nn23)cc1,-16.9%,?,-23.9%,-2.3%,-8.7%,0.9%,-9.8%,
Cc1nc2ccc(NC(=S)N3CCOCC3)cc2nc1C,-1.3%,?,15.2%,-11.5%,-12.3%,71.8%,-5.4%[24.4 µM],DNA dye displace=0.1%;Endo IV inh=3.4%;APE1 FP=6.4%
Cn1c2cc(B(O)O)sc2c2cnn(Cc3ccc(F)cc3F)c(=O)c21,.,13.4µM*,.,.,.,.,.,
CC(=O)Nc1ccc(NC(=O)CN2C(=O)CCc3cc(S(=O)(=O)N4CCCCC4)ccc32)cc1,-4.3%,.,-0.8%,3.1%,-10.6%[60.1 µM],11.7%,.,
COc1ccc(/C=N/NC(=O)c2ccccc2O)cc1Cn1cc([N+](=O)[O-])cn1,17.9%,-5.5%,56.2µM*,1.6%,-3.7%,-6.6%,.,
CCOC(=O)c1c(C)[nH]c(C)c1C(=O)COC(=O)/C=C/c1ccccc1[N+](=O)[O-],-5.7%,-6.6%,.,0.7%,-2.1%,1.4%,.,
O=C(Nc1ccc([N+](=O)[O-])cc1)Nc1ccc2[nH]c(=O)[nH]c2c1,-13.7%,?,-9.8%,-4.9%,-22.3%,78.8%,?,DNA dye displace=-18.3%;Endo IV inh=-2.5%;APE1 FP=10.6%
O=C(O)Cn1cnc2scc(-c3cccs3)c2c1=O,20µM*,?,20µM*,-23.0%,-24.8%,?,.,
O=C(c1cc(C(=O)c2ccco2)cc(C(=O)c2ccco2)c1)c1ccco1,-19.3%,31.6µM*,?,3.8%,-8.9%,?,?,DNA dye displace=-7.4%;Endo IV inh=26.6%;APE1 FP=-5.4%
O=c1ccc2c(OCCCCc3ccccc3)c3ccoc3cc2o1,-8.0%[57.1 µM],-4.0%,3.4%[57.1 µM],.,-8.3%[60.1 µM],2.5%[58.9 µM],-30.4%,Endo IV inh=-12.1%[57.1 µM]
Cc1ccnc(NS(=O)(=O)c2ccc(NC(=O)C3C4C=CC(C4)C3C(=O)O)cc2)n1 (stereo unspecified),17.4%,?,22.0%,-3.7%,-7.5%,-9.6%,-1.6%,
CCOC(=O)C(CCc1ccccc1)NC(C)C(=O)N1CCCC1C(=O)O (stereo unspecified),.,2.24µM*,.,.,-10.0%[60.1 µM],.,-3.6%,DNA dye displace=-9.4%[57.1 µM];Endo IV inh=15.0%[57.1 µM];APE1 FP=5.5%[57.1 µM]
CC(=O)OC1CC2C(C)(C)C(O)CC[C@@]2(C)C2CC[C@@]3(C)C(c4ccoc4)OC(=O)C4OC43[C@]12C (stereo partly specified),.,?,.,.,-13.4%[60.1 µM],.,?,DNA dye displace=1.0%[57.1 µM];Endo IV inh=0.8%[57.1 µM];APE1 FP=0.3%[57.1 µM]
O=c1c(-c2cc(O)c(O)c(O)c2)coc2cc(O)c(O)c(O)c12,.,0.316µM*,.,.,0.398µM*,.,0.398µM*,Endo IV inh=7.1%[57.1 µM]
O=C(CSc1n[nH]c(-c2ccccc2)n1)NC(=O)NCc1ccco1,?,?,35.5µM*,-1.8%,?,44.7µM*,.,
SMILES,Pol eta inh,APE1 inh-1,POLB inh,GLS inh,POLK inh,POLI inh,APE1 inh-2,others
C1=Cc2ccccc2/C1=C\c1cc[cH-]c1.[Fe+2].c1cc[cH-]c1,.,.,.,.,1.12µM*,1.78µM*,.,
COc1ccc(CNC(=O)C(=O)NCC2CCCN2S(=O)(=O)c2cccs2)cc1 (stereo unspecified),-17.4%,4.0%,.,-6.9%,-7.4%,-15.5%,.,
O=C(Cn1ncc2c3ccccc3n(Cc3ccccc3F)c2c1=O)NCc1ccccc1Cl,-6.2%,.,7.6%,-9.3%,-22.3%,18.7%,.,
CC(=O)c1ccc(N2CCN(C(=O)COc3ccc4c(c3)CCC4)CC2)cc1,56.2µM*,-24.5%,10µM*,1.5%,?,79.4µM*,.,
CN(C)c1cccc(C(=O)N/N=C/c2ccccc2F)c1,-19.3%,-2.4%,-11.2%,-10.4%,-5.3%,20.6%,.,
O=C(O)c1ccccc1-c1ccc(/C=c2\sc3nc4cc(Br)cnc4n3c2=O)o1,1.26µM*,22.4µM*,?,12.6µM*,3.55µM*,?,8.91µM*,DNA dye displace=19.7%;Endo IV inh=16.5%;APE1 FP=?
COc1ccc(/C=N/NC(=O)c2cccc(NC(=O)c3ccc(F)cc3)c2)c(C(=O)O)c1OC,-3.8%,14.9%,23.6%,6.9%,-7.5%,22.6%,-9.4%,
COC(=O)c1ccc(NC(=S)NC2CCCCC2)cc1,-12.5%,19.7%,14.6%,-3.5%,-2.4%,26.6%,.,
O=C(Nc1ccc(-c2ccc3nncn3n2)cc1)c1ccc(Br)o1,-6.3%,-1.5%,?,-8.3%,-32.4%,-2.2%,-40.6%,
